Experimental findings from ChEMBL document CHEMBL1157539, “Thousands of chemical starting points for antimalarial lead identification” (Nature, 2010) are described below.

What all share (assay type): functional
For assay [1], the system named is Plasmodium falciparum. Kind of assay: GSK_TCMDC: Inhibition of Plasmodium falciparum 3D7 in whole red blood cells, using parasite LDH activity as an index of growth. Test compounds present at 2uM.
For assay [2], the system named is Plasmodium falciparum. Kind of assay: GSK_TCMDC: Inhibition of Plasmodium falciparum Dd2 in whole red blood cells, using parasite LDH activity as an index of growth. Test compounds present at 2uM.
In assay [3] the test system is HepG2. Kind of assay: GSK_TCMDC: Percent inhibition of human HepG2 cell line. Test compounds present at 10uM.

“And” between values parts separate entries of the source, which are not always exact repeats. Equal values may be shown once.

On to `CC(C)N1CCN(C(CN2CCN(CCCOc3ccc4ccccc4c3)CC2)c2ccc(F)cc2)CC1.Cl` (stereo not given), for which the values for the Inhibition in assay [1], in assay [2] and in assay [3] were 100%, 91% and 59%, respectively.

In the case of `COc1cc(Cc2cnc(N)nc2N)c2ccsc2c1OC.Cl`, the figures for the Inhibition in assay [1], in assay [2] and in assay [3] were 92%, 4% and 5%, respectively.

Regarding `CCCN(CCC)C(=O)c1cc(C(=O)N[C@@H](Cc2ccccc2)[C@H](O)CNC(C)(C)c2cccc(C(F)(F)F)c2)cc(N2CCCCS2(=O)=O)c1`, the Inhibition – broadly, the relative decrease from the control value, in per cent – was found to be 99% in assay [1], 98% in assay [2] and 19% in assay [3].

`O=C(Nc1ccc(OC2CCN(Cc3ccc(F)cc3)CC2)cc1)c1cccs1.O=C(O)C(F)(F)F`: the Inhibition in assay [1] was found to be 84%; in assay [2], 52%; in assay [3], 6%.

Turning to `Oc1ccccc1CN1CCC2(CCCN(Cc3ccccc3F)C2)C1` (stereo not given), the Inhibition amounted to 98% in assay [1], 83% in assay [2] and 13% in assay [3].

Turning to `CC(C)(C)c1ccc2[nH]c(-c3ccc(/C=C/C(=O)NCc4cccc(C(F)(F)F)c4)cc3)nc2c1`, the Inhibition in assay [1] was found to be 93%; in assay [2], 11%; in assay [3] it was 31%.

Turning to `Cc1cc(=O)c(-c2ccc(Oc3cccc(OC(F)(F)F)c3)cc2)c(C)[nH]1`, the Inhibition in assay [1] is listed as 97%; in assay [2], 96%; in assay [3] it was 13%.

For `CCN(CC)S(=O)(=O)c1cc(-c2ccc(=O)n(CC(=O)c3ccc(C)cc3)n2)ccc1C`, the figures for the Inhibition in assay [1], in assay [2] and in assay [3] were 86%, 66% and 6%, respectively.

Regarding `Cl.O=C(Nc1ccnc2ccccc12)NC1CCN(CCc2ccccc2)CC1`, the Inhibition in assay [1] is reported as 100%; in assay [2], 43%; in assay [3], 7%.

Turning to `O=C(Nc1ccc(Cl)cc1)c1ccc(CN2CCCN(Cc3ccccc3)CC2)cc1.O=C(O)C(F)(F)F`, the Inhibition in assay [1] stood at 96%; in assay [2], 2%; in assay [3], 46%.

As for `Br.CCOc1ccc(OCCCON2C(=N)N=C(N)NC2(C)C)cc1`, the Inhibition in assay [1] is given as 97%; in assay [2], 94%; in assay [3], 63%.

Take `CN1CCN(c2ccc(-c3cc(-c4cc(F)c(F)c(F)c4)cnc3N)cc2)CC1`: the Inhibition in assay [1] amounted to 88%; in assay [2] it was 12%; in assay [3], 58%.

In the case of `CCCCCOc1ccc(C(O)C(CCC(CN2CCCCCC2)C(O)c2ccc(OCCCCC)cc2)CN2CCCCCC2)cc1.Cl` (stereo not given), the Inhibition in assay [1] amounted to 99%; in assay [2], 93%; in assay [3], 99%.

Regarding `CC(C)(C)C1CCc2onc(C(=O)Nc3cc(Cl)ccc3O)c2C1` (stereo not given), the Inhibition was found to be 98% in assay [1], 82% in assay [2] and 5% in assay [3].

Consider `CCC(CC(NCCCCNC(=O)c1ccc(NC(=O)c2ccc(Cl)cc2)cc1)c1ccccc1)c1ccccc1OC` (stereo not given), for which the Inhibition is 100% and 89% in assay [1]; 56% and 76% in assay [2]; 23% and 10% in assay [3].

Consider `CCCCCCCC1=NN2C(=N)C(=Cc3cc(Br)c(OCc4ccc(F)cc4)c(OCC)c3)C(=O)N=C2S1`, for which the values for the Inhibition in assay [1], in assay [2] and in assay [3] were 95%, 0% and 4%, respectively.

As to `Cl.Clc1ccc(-n2cnc3c(Nc4ccc(Oc5ccccc5)cc4)ncnc32)cc1Cl`, the Inhibition in assay [1] worked out at 99%; in assay [2], 65%; in assay [3], 4%.

On to `NC1CCN(Cc2cccc(-c3csc(-c4nc5ccccc5[nH]4)c3)c2)C1.O=C(O)C(F)(F)F` (stereo not given), for which the Inhibition in assay [1] was 99%; in assay [2], 10%; in assay [3], 10%.

For the molecule `Fc1ccc(C(OCC2CCCN(Cc3cccc4cccnc34)C2)c2ccc(F)cc2)cc1` (stereo not given), the figures for the Inhibition in assay [1], in assay [2] and in assay [3] were 98%, 97% and 21%, respectively.

For the molecule `Br.CC1(C)NC(N)=NC(=N)N1OCc1cccs1`, the Inhibition came out at 93% in assay [1], 0% in assay [2] and 60% in assay [3].

Turning to `CC1CCN(Cc2c(O)ccc3c(O)c(-c4nc5ccccc5s4)c(=N)oc23)CC1`, the Inhibition was 98% in assay [1], 99% in assay [2] and 2% in assay [3].

For `Cc1ccc(C)c(Cn2c(N3CCC(C(=O)NCc4cccs4)CC3)nc3ccccc32)c1`, the Inhibition amounted to 89% in assay [1], 73% in assay [2] and 0% in assay [3].

Turning to `CCOc1ccc2nc(N(CCCn3ccnc3)C(=O)C=Cc3cccs3)sc2c1.Cl`, the Inhibition in assay [1] is given as 97%; in assay [2], 97%; in assay [3], 0%.

With `COc1ccc(NC(=O)CCNc2cc(C)nc(Nc3ccccc3)n2)cc1.O=C(O)C(F)(F)F`, the Inhibition in assay [1] is recorded as 92%; in assay [2], 15%; in assay [3], 0%.

On to `Cc1c(Cc2ccccc2)c(=O)oc2c(C)c3c(cc12)CN(CC(C)c1ccccc1)CO3` (stereo not given), for which the Inhibition is 98% in assay [1], 98% in assay [2] and 1% in assay [3].

With `CC(CN1CCN(C)CC1)C(=O)Nc1ccc(-c2ccc(-c3nc4cc(C(F)(F)F)ccc4[nH]3)cc2)cc1` (stereo not given), the Inhibition stood at 100% in assay [1], 100% in assay [2] and 19% in assay [3].

For `CC(C)(C)c1ccc(NC(=O)N[C@@H]2CCN(c3ccnc4ccccc34)C2)cc1.Cl`, the Inhibition in assay [1] is on record as 100%; in assay [2], 96%; in assay [3], 23%.

For `Cc1nn(-c2cccc(Cl)c2)c2c1C(C(=O)c1ccc3c(c1)OCO3)CC(=O)N2` (stereo not given), the Inhibition was found to be 98% in assay [1], 95% in assay [2] and 5% in assay [3].

On to `O=C(O)C(F)(F)F.c1ccc(CCNCc2ccc(-c3ccc(CNC4CCN(Cc5ccccc5)CC4)cc3)nc2)cc1`, for which the Inhibition in assay [1] was 100%; in assay [2], 99%; in assay [3], 34%.

With `Cl.O=C(N[C@@H](Cc1ccccc1)[C@H](O)CNC1CCc2ccccc2C1)c1cc(C2CCCC2)cc(N2CCCC2=O)c1` (stereo not given in full), the values for the Inhibition in assay [1], in assay [2] and in assay [3] were 99%, 76% and 23%, respectively.
